Most compounds without a hit are left out; they make up all but 19% or so of the library.
HT1080-NT tox: kills 2HG-producing HT-1080-NT fibrosarcoma cells. Potency, µM (top dose mostly 46.1 µM), most hits filed as cytotoxic. 1.6% of 360,000 active. AID 686970. HT-1080-NT fibrosarcoma viability, CellTiter-Glo ATP luminescence, 48 h;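 also: NT is the 2HG producing partner of a matched IDH1 knockdown line; nearly all actives have a fitted effect of over 55% in size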
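Luminescent CellTiter-Glo readout after 48 hours of compound exposure at 37 degrees C defined viability of HT-1080-NT cells. Activity was normalized to DMSO wells and cell-free media wells; concentration-response curves were fitted and assigned curve classes.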
HT1080 IDH1KD tx: HT-1080 IDH1 knockdown cell toxicity (counter line) | 2% of 360,000 active | HT-1080 IDH1 knockdown viability, ATP luminescence, 48 h | Potency, µM (doses to about 46.1 µM), usual class: cytotoxic
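In this qHTS, HT-1080 cells depleted of IDH1 are exposed for 48 h at 37 °C to compound titrations. Toxicity is scored from CellTiter-Glo luminescence, with DMSO as full viability and medium alone as none.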
IL1B secr inh: blocks inflammasome-driven IL-1 beta release | THP-1 LPS/ATP IL-1B secretion, AlphaLISA, 16 h; stronger effect = lower value | AID 743279 | 4.7% of 360,000 active | activity change, % at 57.5 µM; in the data active = activity change below about -50%; inconclusive = mostly about -30% to -49%
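THP-1 cells pretreated 1 hr with compounds (up to 57.5 uM final), then stimulated with LPS (250 ng/mL final) plus ATP (1.25 mM final); secreted IL-1B measured by AlphaLISA after 16 hr, decreased signal indicating inhibition.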
DT40 TDP1 CPT: DT40-hTDP1 cell growth loss with CPT | chicken DT40 Tdp1-/-;hTDP1 cells + 20 nM CPT, ATP luminescence, 48 h | 12% of 420,000 active | Potency, µM (highest dose often 46.2 µM), usual class: inhibitors; also: nearly all actives have a fitted effect of over 55% in size
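Chicken DT40 Tdp1-/- cells stably complemented with human TDP1 were seeded at 400 cells/well in medium containing 20 nM camptothecin, exposed to pin-transferred compounds, and grown at 37 °C for at least 48 hr. Viability was read as ATP luminescence.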
DT40 TDP1 no CPT: qHTS for Inhibitors of human tyrosyl-DNA phosphodiesterase 1 (TDP1): qHTS in cells in absence of CPT. AID 686978, 2013. DT40 Tdp1-/- hTDP1 cells, no CPT, ATP luminescence, 48 h. Potency, µM (top dose mostly 46.2 µM), most hits filed as inhibitors. 15% of 420,000 active; also: nearly all actives have a fitted effect of over 55% in size
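Readout: luminescence from CellTiter-Glo after 30 min in the dark at RT. Cells: DT40 Tdp1-/- with stable hTDP1, 400/well. Exposure: compounds alone, ≥48 hr, 37 °C.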
Of the large screens only hits and unclear results are named; the others gave an inactive call. Unless noted, calls follow the shape of the dose curve; as a rule, active = well fitted curve in the direction sought with a large enough effect; inconclusive = small, poorly fitted or top-dose-only effect, or another doubt; inactive = no such curve, though single readings can be large; an effect the other way counts as inactive or inconclusive.

CCCn1c2ccc(C)cc2c2n[nH]c(=S)nc21	DT40 TDP1 CPT inconclusive, DT40 TDP1 no CPT 15µM
CC(C)(C)c1ccc(-c2nc(NC(=O)CSc3ncnc4sc5c(c34)CCCC5)ns2)cc1	DT40 TDP1 CPT inconclusive, DT40 TDP1 no CPT 4.1µM (no result: HT1080-NT tox, HT1080 IDH1KD tx, IL1B secr inh)
O=C(C1CCN(S(=O)(=O)c2cccnc2)CC1)N1CCN(c2ccc(Cl)cc2)CC1	HT1080-NT tox inconclusive, HT1080 IDH1KD tx inconclusive, DT40 TDP1 CPT 5.2µM, DT40 TDP1 no CPT 3.7µM
CCCCCN(C(=O)CCC(=O)OCC(=O)N(C)c1ccccc1)c1c(N)n(CCCC)c(=O)[nH]c1=O	none
COc1ccc(CCN=c2c([N+](=O)[O-])nn(-c3cccc(C)c3)n2O)cc1OC	DT40 TDP1 CPT 10.3µM, DT40 TDP1 no CPT inconclusive
CCc1ccc(-c2nc(CS(=O)CC(=O)NCCc3ccccc3)c(C)o2)cc1 (centres undefined)	none
O=C(CN1C(=O)NC2(CCOc3ccccc32)C1=O)NCc1ccccc1 (centres undefined)	none
CC(C(=O)NC1CCCC1)N(C(=O)Cn1nnc(-c2ccc(F)cc2)n1)c1ccccc1F (centres undefined)	IL1B secr inh -65.8, DT40 TDP1 CPT 23.1µM, DT40 TDP1 no CPT 23.1µM
CO[C@H]1C[C@@H]2CC[C@@H](C)[C@@](O)(O2)C(=O)C(=O)N2CCCC[C@H]2C(=O)OC([C@H](C)C[C@@H]2CC[C@@H](O)[C@H](OC)C2)CC(=O)[C@H](C)/C=C(\C)[C@@H](O)[C@@H](OC)C(=O)[C@H](C)C[C@H](C)/C=C/C=C/C=C/1C (some centres undefined)	DT40 TDP1 CPT 0.01µM, DT40 TDP1 no CPT 0.0092µM (no result: HT1080-NT tox, HT1080 IDH1KD tx, IL1B secr inh)
COc1cccc(Cn2cnc3c2c(=O)n(C)c(=O)n3C)c1	DT40 TDP1 CPT 12µM, DT40 TDP1 no CPT 12µM (no result: HT1080-NT tox, HT1080 IDH1KD tx, IL1B secr inh)
CCCN1C(=O)C(Cc2nc3ccccc3c(=O)n2CC)c2ccccc21 (centres undefined)	DT40 TDP1 CPT inconclusive, DT40 TDP1 no CPT 5.2µM (no result: HT1080-NT tox, HT1080 IDH1KD tx, IL1B secr inh)
COc1ccccc1NS(=O)(=O)c1cccc(-n2c(O)c(C=Nc3ccccc3C(=O)O)c3ccccc3c2=O)c1	HT1080-NT tox inconclusive, HT1080 IDH1KD tx inconclusive, DT40 TDP1 CPT inconclusive, DT40 TDP1 no CPT 13µM
CCCCN1CCCCC1(C)C(=O)NCc1ccc2c(c1)OCO2 (centres undefined)	DT40 TDP1 CPT inconclusive, DT40 TDP1 no CPT inconclusive
CCN1CCc2c(C#N)c(NCc3ccccc3)nc(N(CC)CC)c2C1	HT1080-NT tox inconclusive, HT1080 IDH1KD tx inconclusive, DT40 TDP1 CPT inconclusive, DT40 TDP1 no CPT 18.4µM
Cc1ccccc1-n1ncc2c([N+](=O)[O-])cc([N+](=O)[O-])cc21	HT1080-NT tox inconclusive, HT1080 IDH1KD tx inconclusive, DT40 TDP1 CPT 25.9µM, DT40 TDP1 no CPT 20.6µM
Cc1cc(C)n2nc(SCCOc3ccccc3)nc2n1	none
COCCN=C1NN=C(c2ccc(C)c([N+](=O)[O-])c2)CS1	DT40 TDP1 CPT inconclusive, DT40 TDP1 no CPT inconclusive
CCn1cc2nc(SCc3ccccc3F)n(Cc3ccc(C)cc3)c(=O)c2n1	DT40 TDP1 CPT 21µM, DT40 TDP1 no CPT 12µM (no result: HT1080-NT tox, HT1080 IDH1KD tx, IL1B secr inh)
Cc1cccc(NC(=O)CN2CCCCCC2)c1	none
COc1ccc(C(=O)N2CCCCC2CCN2CCOCC2)cc1 (centres undefined)	none (no result: HT1080-NT tox, HT1080 IDH1KD tx, IL1B secr inh)
NS(=O)(=O)c1cccc(NC(=S)NC(=O)C23CC4CC(CC(C4)C2)C3)c1	IL1B secr inh -86.5, DT40 TDP1 CPT inconclusive, DT40 TDP1 no CPT 20.6µM
COc1ccc(C2C(C(C)=O)=C(C)N=c3s/c(=C\c4cc(C)n(C)c4C)c(=O)n32)c(OC)c1 (centres undefined)	DT40 TDP1 CPT inconclusive, DT40 TDP1 no CPT inconclusive
CC(OC(=O)CCNS(=O)(=O)c1ccccc1)C(=O)Nc1ccc(S(=O)(=O)N2CCCCC2)cc1 (centres undefined)	HT1080 IDH1KD tx inconclusive, DT40 TDP1 CPT inconclusive
Cc1cc(NC(=O)CSc2nc3ccccc3n2CCC#N)no1	IL1B secr inh -55.6
CC[C@]12c3[nH]c4ccc(Cl)cc4c3CCN1C(=O)[C@@H](CC(=O)NC/C=C(\C)CCC=C(C)C)C[C@@H]2C(=O)N1CCN(C(=O)C2CC2)CC1	HT1080-NT tox inconclusive, HT1080 IDH1KD tx 20.6µM, IL1B secr inh inconclusive, DT40 TDP1 CPT inconclusive, DT40 TDP1 no CPT 20.6µM
CCCOc1ccc(-c2cccc(NS(=O)(=O)c3ccc(CC)cc3)c2)nn1	DT40 TDP1 CPT 16µM, DT40 TDP1 no CPT 18µM (no result: HT1080-NT tox, HT1080 IDH1KD tx, IL1B secr inh)
O=C(CCn1ccc2cc(S(=O)(=O)N3CCCC3)ccc21)NCc1cccc(F)c1	DT40 TDP1 CPT inconclusive, DT40 TDP1 no CPT inconclusive
CC(C)C1C(=O)N(Cc2cn(CC3CCCCC3)nn2)CCS(=O)(=O)N1Cc1ccc(-c2ccccc2)cc1 (centres undefined)	HT1080 IDH1KD tx inconclusive, DT40 TDP1 CPT 13µM, DT40 TDP1 no CPT 4.11µM
CC[C@H](C)[C@@H]1NC(=O)[C@@H](CC(C)C)NC(=O)[C@H](C(C)C)NC(=O)[C@H]2CSSC[C@H](NC1=O)C(=O)N2	HT1080-NT tox 0.46µM, HT1080 IDH1KD tx 0.52µM, IL1B secr inh -116, DT40 TDP1 CPT 0.065µM, DT40 TDP1 no CPT 0.033µM

Screening data from PubChem BioAssay.
